Laboratory results: PubChem BioAssay (NCI)
Several values for one entry are separate records, joined by “and”; a condition that tells them apart may be missing. Equal values may be shown once. The panel holds about 79,000 compounds, 15% with a hit somewhere; the sample as a whole holds those more often. More than one record can exist for a structure, and the calls need not agree. Activity calls are given as the source filed them. Cut-off read from the data, not from the text of the source: active = growth inhibition above about 70%; inactive = the rest.

What was measured:
[1] = NCI Yeast Anticancer Drug Screen. Data for the rad52 strain (AID 147);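 note: 0% = growth of vehicle-treated control cultures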; conditions: S. cerevisiae rad52 mutant growth inhibition, stronger effect = higher value
Method in brief: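 Yeast strain carrying a DNA damage repair alteration was exposed to test compounds. Growth inhibition was measured relative to vehicle-treated controls.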

[2] = NCI Yeast Anticancer Drug Screen. Data for the wt1 strain (AID 149);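 note: 0% = growth of vehicle-treated wt1 cultures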; conditions: S. cerevisiae wt1 strain (SPY 50644) growth inhibition, stronger effect = higher value
Method in brief: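 wt1 yeast, compound-treated; % growth inhibition vs vehicle control.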

[3] = NCI Yeast Anticancer Drug Screen. Data for the mgt1 strain (AID 153); conditions: S. cerevisiae mgt1 mutant growth inhibition, stronger effect = higher value
Method in brief: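 Yeast mgt1 strain (DNA repair/cell-cycle alteration panel) exposed to compounds; growth inhibition measured relative to vehicle-treated controls.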

[4] = NCI Yeast Anticancer Drug Screen. Data for the rad50 strain (AID 155);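 note: 0% = growth of vehicle-only cultures of the same strain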; conditions: S. cerevisiae rad50 strain growth inhibition, stronger effect = higher value
Method in brief: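 Genetically altered yeast (DNA repair pathway); compound treatment; growth inhibition vs vehicle ctrl.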

[5] = NCI Yeast Anticancer Drug Screen. Data for the mec2-1 strain (AID 157); conditions: S. cerevisiae mec2-1 strain, stronger effect = higher value
Method in brief: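 mec2-1 yeast strain, carrying an alteration in DNA damage repair or cell cycle control, was exposed to compounds; growth inhibition was measured relative to vehicle-treated controls.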

[6] = NCI Yeast Anticancer Drug Screen. Data for the rad14 strain (AID 159);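 note: 0% = growth of vehicle-treated control cultures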; conditions: S. cerevisiae rad14 strain growth inhibition, stronger effect = higher value
Method in brief: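 Test compounds were applied to a repair-deficient yeast strain. Its growth was then compared with that of cultures given vehicle alone, and inhibition was expressed relative to those controls.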

[7] = NCI Yeast Anticancer Drug Screen. Data for the sgs1 mgt1 strain (AID 161);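 note: 0% = growth of cultures given vehicle only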; conditions: S. cerevisiae sgs1 mgt1 strain, stronger effect = higher value
Method in brief: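 Compounds are added to genetically altered yeast, and growth is compared with cultures given vehicle alone to give percent inhibition.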

[8] = NCI Yeast Anticancer Drug Screen. Data for the CLN2oe strain (AID 163);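 note: 0% = growth of vehicle-only control cultures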; conditions: S. cerevisiae CLN2oe strain, stronger effect = higher value
Method in brief: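 Yeast cells carrying a defined cell-cycle control alteration were exposed to test compounds. Growth inhibition was scored against vehicle-treated control cultures.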

[9] = NCI Yeast Anticancer Drug Screen. Data for the cln2 rad14 strain (AID 165);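 note: 0% = growth equal to vehicle treated cultures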; conditions: S. cerevisiae cln2 rad14 strain, stronger effect = higher value
Method in brief: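 Yeast carrying cln2 and rad14 alterations (cell cycle control and DNA damage repair) were exposed to compounds. Growth inhibition was measured against vehicle-treated controls.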

[10] = NCI Yeast Anticancer Drug Screen. Data for the bub3 strain (AID 167); conditions: S. cerevisiae bub3 mutant strain, stronger effect = higher value
Method in brief: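 Yeast carrying a defined mutation is treated with each compound, and growth is compared with that of vehicle-exposed cells to give inhibition.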

[11] = NCI Yeast Anticancer Drug Screen. Data for the wt2 strain (AID 169);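 note: 0% = growth of vehicle-treated yeast cultures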; conditions: S. cerevisiae wt2 strain growth inhibition, stronger effect = higher value
Method in brief: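 Yeast cells were exposed to test compounds, and growth inhibition was measured relative to vehicle-treated controls.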

[12] = NCI Yeast Anticancer Drug Screen. Data for the mlh1 strain (AID 171);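 note: 0% = growth of vehicle-treated control cultures of the same strain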; conditions: S. cerevisiae mlh1 strain growth inhibition, stronger effect = higher value
Method in brief: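 Yeast carrying a defined genetic alteration in DNA damage repair or cell cycle control were exposed to test compounds. Growth inhibition was measured relative to vehicle-treated controls.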

[13] = NCI Yeast Anticancer Drug Screen. Data for the sgs1 strain (AID 173);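 note: 0% = growth of vehicle-only control cultures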; conditions: S. cerevisiae sgs1 mutant, stronger effect = higher value
Method in brief: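 Yeast mutant strains carrying defined defects in DNA damage repair or cell cycle control were exposed to test compounds. Growth inhibition was scored against vehicle-treated controls.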

[14] = NCI Yeast Anticancer Drug Screen. Data for the mlh1 rad18 strain (AID 175); conditions: S. cerevisiae mlh1 rad18 strain growth inhibition, stronger effect = higher value
Method in brief: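 Growth inhibition of the yeast strain was measured after compound exposure and expressed relative to vehicle-treated controls. The strain carries defined defects in DNA damage repair.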

[15] = NCI Yeast Anticancer Drug Screen. Data for the rad18 strain (AID 177); conditions: S. cerevisiae rad18 mutant growth inhibition, stronger effect = higher value
Method in brief: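 Yeast carrying a defined DNA damage repair alteration were exposed to compounds. Growth inhibition was expressed relative to vehicle-treated controls.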

[16] = at 5.0 µM (retest, dose inferred, filed as 0.5)
[17] = at 50.0 µM (retest, dose inferred, filed as 5.0)

Measured: growth inhibition

c1ccc2[nH]c(-c3cscn3)nc2c1
33.4% (inactive) and 84.8% (active): [10]; at 50.0 µM
active: [10]; at 100.0 µM 70%
inactive: [1]; at 1.2 µM -3% | [1]; at 3.7 µM -3% | [1]; at 11.0 µM -3% | [1]; at 33.0 µM 2% | [1]; at 100.0 µM -1% | [2]; at 1.2 µM -1% | [2]; at 3.7 µM -3% | [2]; at 11.0 µM -2% | [2]; at 33.0 µM -5% | [2]; at 100.0 µM -4% | [3]; at 1.2 µM -2% | [3]; at 3.7 µM -2% | [3]; at 11.0 µM -5% | [3]; at 33.0 µM -5% | [3]; at 100.0 µM -7% | [4]; at 1.2 µM -2% | [4]; at 3.7 µM 3% | [4]; [16] -19% | [4]; at 11.0 µM -1% | [4]; at 33.0 µM 4% | [4]; [17] -2% | [4]; at 50.0 µM -4.2% and 39.9% | [4]; at 100.0 µM 11% | [5]; at 1.2 µM -2% | [5]; at 3.7 µM -8% | [5]; [16] -12% | [5]; at 11.0 µM -3% | [5]; at 33.0 µM -6% | [5]; [17] 4% | [5]; at 50.0 µM 7.6% and 38.2% | [5]; at 100.0 µM -8% | [6]; at 1.2 µM -4% | [6]; at 3.7 µM -5% | [6]; at 11.0 µM -3% | [6]; at 33.0 µM -5% | [6]; at 100.0 µM -2% | [7]; [16] -3% | [7]; [17] 13% | [7]; at 50.0 µM -4% and -3% | [8]; at 1.2 µM -7% | [8]; at 3.7 µM -3% | [8]; at 11.0 µM -7% | [8]; at 33.0 µM -11% | [8]; at 100.0 µM -19% | [9]; [16] -25% | [9]; [17] -24% | [9]; at 50.0 µM -19.7% and 32.1% | [10]; at 1.2 µM 6% | [10]; at 3.7 µM 8% | [10]; [16] 5% | [10]; at 11.0 µM 12% | [10]; at 33.0 µM 36% | [10]; [17] 56% | [11]; at 1.2 µM -3% | [11]; at 3.7 µM -3% | [11]; at 11.0 µM -6% | [11]; at 33.0 µM -5% | [11]; at 100.0 µM 0% | [12]; at 1.2 µM -2% | [12]; at 3.7 µM -2% | [12]; at 11.0 µM -7% | [12]; at 33.0 µM -3% | [12]; at 100.0 µM 11% | [13]; at 1.2 µM -1% | [13]; at 3.7 µM -3% | [13]; at 11.0 µM -1% | [13]; at 33.0 µM -3% | [13]; at 100.0 µM -2% | [14]; [16] 14% | [14]; [17] 1% | [14]; at 50.0 µM -37% and 39.7% | [15]; at 1.2 µM -1% | [15]; at 3.7 µM -3% | [15]; at 11.0 µM -2% | [15]; at 33.0 µM 3% | [15]; at 100.0 µM 18%

O=C1CSC(c2cccc(Cl)c2)N1c1ccc(-c2ccc(-n3c(-c4ccccc4)nc4ccccc4c3=O)cc2)cc1 (stereo not drawn)
inactive: [1]; at 1.2 µM 1% | [1]; at 3.7 µM 5% | [1]; at 11.0 µM 8% | [1]; at 33.0 µM 7% | [1]; at 100.0 µM 18% | [2]; at 1.2 µM 1% | [2]; at 3.7 µM 1% | [2]; at 11.0 µM -1% | [2]; at 33.0 µM -4% | [2]; at 100.0 µM -3% | [3]; at 1.2 µM 1% | [3]; at 3.7 µM 2% | [3]; at 11.0 µM 3% | [3]; at 33.0 µM 25% | [3]; at 100.0 µM 60% | [4]; at 1.2 µM 2% | [4]; at 3.7 µM 6% | [4]; [16] -2% | [4]; at 11.0 µM 7% | [4]; at 33.0 µM 15% | [4]; [17] 61% | [4]; at 50.0 µM 66.8% | [4]; at 100.0 µM 22% | [5]; at 1.2 µM 3% | [5]; at 3.7 µM 4% | [5]; [16] -9% | [5]; at 11.0 µM 6% | [5]; at 33.0 µM 9% | [5]; [17] -26% | [5]; at 50.0 µM 68.5% | [5]; at 100.0 µM 16% | [6]; at 1.2 µM 7% | [6]; at 3.7 µM 9% | [6]; at 11.0 µM 15% | [6]; at 33.0 µM 32% | [6]; at 100.0 µM 47% | [7]; [16] 8% | [7]; at 50.0 µM 43.2% | [8]; at 1.2 µM 13% | [8]; at 3.7 µM 11% | [8]; at 11.0 µM 15% | [8]; at 33.0 µM 15% | [8]; at 100.0 µM 11% | [9]; [16] 31% | [9]; [17] 46% | [9]; at 50.0 µM 41.6% | [10]; at 1.2 µM 5% | [10]; at 3.7 µM 4% | [10]; [16] 10% | [10]; at 11.0 µM 6% | [10]; at 33.0 µM 8% | [10]; at 100.0 µM 29% | [11]; at 1.2 µM 0% | [11]; at 3.7 µM -2% | [11]; at 11.0 µM 0% | [11]; at 33.0 µM 15% | [11]; at 100.0 µM 39%
active: [7]; [17] 83% | [10]; [17] 85% | [10]; at 50.0 µM 86.8%
